Drawing on PubChem BioAssay (NCATS), this text covers Potency and outcome for 43 compounds.

The target of test [1] is Protein phosphatase 1D (Homo sapiens) (UniProt O15297). Put plainly: RapidFire Mass Spectrometry qHTS Assay for Modulators of WT P53-Induced Phosphatase 1 (WIP1) (AID 1347424).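 Also: amount of dephosphorylated VEPPL-S-QETFS peptide product formed by WIP1.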 Also: potency is read from the fitted curve at half-maximal effect. In outline:
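10 nM WIP1 preincubated with compounds 1 hr at room temperature in pH 7.5 Tris buffer with 30 mM MgCl2, 1 mM TCEP; 2 uM VEPPL-pS-QETFS phosphopeptide for 5 min, formic acid quench; dephosphorylated product quantified by RapidFire MS against labelled standard.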

A short description of test [2]: Primary qHTS for inhibitors of La Crosse Virus (LACV) - induced cell death in SH-SY5Y cells (AID 1508616).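 Also: top concentration of the series differs between compounds; higher means more rescue of cells from virus-induced death.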 Summed up:
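Luminescent ATP readout (ATPLite 1step, 5 min room temperature) measured rescue from LACV-induced death after 6 days of infection at 0.01 MOI; normalized to infected DMSO wells and uninfected DMSO wells.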

Test [3] has as its target Calcium and integrin-binding protein 1 (Homo sapiens) (UniProt Q99828). Put plainly: Primary qHTS for Identification of Calcium Integrin Binding Protein 1 (CIB1) Competitor (AID 1508620).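 Also: GST tagged CIB1 binding a fluorescein labelled alphaIIb integrin peptide tracer; top concentration of the series differs between compounds.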 Summed up:
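Fluorescence polarization competition: GST-tagged CIB1 (1 uM final) preincubated with compound 15 min at room temperature, then FITC-labelled alphaIIb peptide (100 nM final) added. After 15 min at room temperature, polarization read at Ex 480/Em 540.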

The target of test [4] is Protein phosphatase 1D (Homo sapiens) (UniProt O15297). As to the kind of experiment: Rhodamine-PBP qHTS Assay for Modulators of WT P53-Induced Phosphatase 1 (WIP1) (AID 1347425). Summed up: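 5 nM WIP1 + 10 uM Rh-PBP, 50 mM Tris pH 7.5, 30 mM MgCl2, 1 mM TCEP, 0.1 mM EGTA, BSA; cpds pinned, 1 hr RT; + 10 uM phosphopeptide; fluorescence 1-min reads x 11 min; delta = f1 - f0.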
Protein phosphatase 1D (Homo sapiens), sequence (O15297 whole entry, looked up): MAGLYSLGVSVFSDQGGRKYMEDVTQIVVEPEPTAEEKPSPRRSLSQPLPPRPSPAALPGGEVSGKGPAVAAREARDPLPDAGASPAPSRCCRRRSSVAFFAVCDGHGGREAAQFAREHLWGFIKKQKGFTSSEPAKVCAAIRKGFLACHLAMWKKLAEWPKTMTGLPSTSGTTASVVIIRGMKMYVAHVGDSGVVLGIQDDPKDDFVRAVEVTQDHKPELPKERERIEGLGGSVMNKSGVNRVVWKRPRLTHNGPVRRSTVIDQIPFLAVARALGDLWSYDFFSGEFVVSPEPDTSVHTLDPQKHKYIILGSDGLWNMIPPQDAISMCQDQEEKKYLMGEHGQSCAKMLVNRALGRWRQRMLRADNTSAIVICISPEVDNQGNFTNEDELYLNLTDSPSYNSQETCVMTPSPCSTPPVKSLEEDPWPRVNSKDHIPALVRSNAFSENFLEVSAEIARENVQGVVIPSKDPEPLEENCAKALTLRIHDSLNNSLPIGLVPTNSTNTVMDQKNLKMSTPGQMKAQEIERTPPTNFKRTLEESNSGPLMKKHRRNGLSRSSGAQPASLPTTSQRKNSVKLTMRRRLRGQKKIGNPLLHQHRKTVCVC

The nature of test [5]: Counterscreen qHTS for small molecule stabilizers of the endoplasmic reticulum resident proteome: GLuc-NoTag assay (AID 1508627).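 Also: SH-SY5Y cells given compound then 100 nM thapsigargin to empty ER calcium; series mostly up to about 76 µM.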 In outline: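 SH-SY5Y cells stably expressing constitutively secreted GLuc without SERCaMP tag, exposed to compound for 19 hr, then to 100 nM thapsigargin for 4 hr at 37C. Medium luciferase was read by coelenterazine luminescence without lysis.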

The target in test [6] is Calcium and integrin-binding protein 1 (Homo sapiens) (UniProt Q99828). Put plainly: Confirmatory qHTS for Identification of Calcium Integrin Binding Protein 1 (CIB1) Competitor (AID 1508617). Also: nearly all actives have a fitted effect of over 65% in size. In outline:
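Confirmatory qHTS measures displacement of a FITC-alphaIIb peptide (100 nM) from CIB1-GST (1 uM) by fluorescence polarization. Calcium-containing HEPES buffer, pH 7.4; two 15 min room-temperature incubations.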

Records with an inconclusive call do not appear. Entries that show only a call come without a potency. Active and inactive are the calls of the source. Calls follow the shape of the dose curve; as a rule, active = well fitted curve in the direction sought with a large enough effect; inconclusive = small, poorly fitted or top-dose-only effect, or another doubt; inactive = no such curve, though single readings can be large; an effect the other way counts as inactive or inconclusive.

Calcium and integrin-binding protein 1 (Homo sapiens), sequence (Q99828 whole entry, looked up): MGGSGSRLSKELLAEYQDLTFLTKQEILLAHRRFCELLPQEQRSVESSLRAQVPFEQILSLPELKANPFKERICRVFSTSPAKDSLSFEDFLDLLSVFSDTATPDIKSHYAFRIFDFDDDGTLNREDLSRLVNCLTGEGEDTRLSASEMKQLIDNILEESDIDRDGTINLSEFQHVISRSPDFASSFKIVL

As to `c1ccc(C(O[C@H]2CCCN(CCc3ccc4c(c3)OCO4)C2)c2ccccc2)cc1`, the Potency result in test [1] and in test [3] was “inactive” throughout. In test [2], the outcome was inactive.

Turning to `CNC(=O)c1c(I)c(NC(C)=O)c(I)c(C(=O)O)c1I`, the Potency entry in test [1] and in test [3] was “inactive” in each case. The result in test [2] was inactive.

For the compound `O=C(Nc1ccc(Cl)cc1)Nc1ccc(Cl)c(C(F)(F)F)c1`, the Potency in test [1] is 12.6 µM (active). For the same compound, in test [2], the call was inactive. Also, the Potency result in test [3] is “inactive”.

Turning to `CCCCCCCCCCCCCCCCCCNC(=O)OC1CCN(C(=O)OC[C@H](COC(=O)N(Cc2cccc[n+]2CC)C(=O)c2ccccc2OC)OC)CC1`, the Potency result in test [1] and in test [3] was “inactive” each time. In addition, in test [2], the call was inactive.

Consider `CC(C)(C)c1cc(C=O)cc(C(C)(C)C)c1O`, for which the Potency entry in test [1] and in test [3] was “inactive” each time. Further, the call in test [2] was inactive.

Turning to `CC(=O)Oc1ccc(C2(c3ccc(OC(C)=O)cc3)Oc3ccccc3NC2=O)cc1`, the Potency result in test [1] and in test [3] was “inactive” in each case. The outcome in test [2] was inactive.

Regarding `CC(=O)c1ccc(O)c(C(N)=O)c1`, the Potency entry in test [1] and in test [3] was “inactive” throughout. Besides, in test [2], the outcome was inactive.

As for `Nc1ccc(C(=O)N2CC3CC(CN(Cc4ccccc4)C3)C2)cc1`, the Potency entry in test [1] and in test [3] was “inactive” each time. Also, in test [2], the compound was called inactive.

As to `CCN1CCN(C(=O)N[C@@H](C(=O)N[C@@H]2C(=O)N3[C@@H]2SC(C)(C)[C@H]3C(=O)O)c2ccccc2)C(=O)C1=O`, the Potency entry in test [1] and in test [3] was “inactive” throughout. The outcome in test [2] was inactive.

As for `CC(C)(C)C1CCC(CC2=C(O)c3ccccc3C(=O)C2=O)CC1` (stereo unspecified), the Potency result in test [1] and in test [3] was “inactive” throughout. The outcome in test [4] was inactive.

As for `CCCCC(CC)COC(=O)c1ccccc1C(=O)O` (stereo unspecified), the Potency entry in test [1] and in test [3] was “inactive” throughout. The outcome in test [2] was inactive.

With `O=C(Oc1ccccc1)c1ccccc1O`, the Potency entry in test [1] and in test [3] was “inactive” in each case. In addition, in test [2], the compound was called inactive.

As for `CCCCOCCOC(=O)c1cccnc1`, the Potency entry in test [1] and in test [3] was “inactive” in each case. For the same compound, the compound was called inactive in test [4].

Take `CC(=O)CC/C=C(\C)CC/C=C(\C)CC/C=C(\C)CCC=C(C)C`: the Potency entry in test [1] and in test [3] was “inactive” each time. Besides, the call in test [4] was inactive.

Consider `Nc1c2ccccc2nc2ccccc12`, for which the Potency result in test [1] and in test [3] was “inactive” in each case. For the same compound, in test [4], the compound was classed as inactive.

Regarding `CN1CCC(Nc2ncc3ncnc(Nc4ccc(F)c(Cl)c4)c3n2)CC1`, the Potency result in test [1], in test [3] and in test [5] was “inactive” each time. In test [4], the compound was called inactive.

Consider `CN(C(=O)C(Cl)Cl)c1ccc(OC(=O)c2ccco2)cc1`, for which the Potency result in test [1] and in test [3] was “inactive” each time. Further, the outcome in test [2] was inactive.

With `NC(=O)C1(N2CCCCC2)CCN(CCCN2c3ccccc3CCc3ccc(Cl)cc32)CC1`, the Potency entry in test [1] and in test [3] was “inactive” throughout. Moreover, the outcome in test [4] was inactive.

`CCC(C(=O)OCCN1CCOC(c2ccccc2)C1C)c1ccccc1` (stereo unspecified): the Potency entry in test [1] and in test [3] was “inactive” throughout. In test [2], the call was inactive.

Take `COC(=O)c1cc(Cl)ccc1NS(=O)(=O)C(F)(F)F`: the Potency entry in test [1] and in test [6] was “inactive” each time. The call in test [2] was inactive.

For `CCCOc1ccc2c(c1)CC[C@@H]1[C@@H]2CC[C@]2(C)C(OC)CC[C@@H]12` (stereo partly specified), the Potency entry in test [1] and in test [3] was “inactive” throughout. In addition, the compound was called inactive in test [4].

On to `CN1CCN(N)CC1`, for which the call in test [4] and in test [2] was inactive. Further, in test [3], the Potency result was “inactive”.

As to `Cc1ccc(C(=O)Oc2ccc(C(O)CNC(C)(C)C)cc2OC(=O)c2ccc(C)cc2)cc1` (stereo unspecified), the compound was classed as inactive in test [4] and in test [2]. In addition, the Potency result in test [3] is “inactive”.

As to `CCCC(=O)O[C@]1(C(=O)CC)CC[C@H]2[C@@H]3CCC4=CC(=O)CC[C@]4(C)[C@H]3[C@@H](O)C[C@@]21C`, the compound was classed as inactive in test [4] and in test [2]. The Potency result in test [3] was “inactive”.

Consider `O=C1OC2(c3ccccc31)c1cc(I)c(O)c(I)c1Oc1c2cc(I)c(O)c1I`, for which the outcome in test [2] was inactive. In addition, the Potency entry in test [3] was “inactive”.

Consider `Cc1ccc(CCn2c3c(c4cc(Cl)ccc42)CN(C)CC3)cn1`, for which the result in test [2] was inactive. Besides, the Potency result in test [3] was “inactive”.

Take `CC(NCCC(c1ccccc1)c1ccccc1)c1ccccc1` (stereo unspecified): the outcome in test [4] and in test [2] was inactive. Moreover, the Potency result in test [3] was “inactive”.

In the case of `Cc1cccc(N(C)C(=S)Oc2ccc3c(c2)CCC3)c1`, the compound was called inactive in test [4]. Moreover, the Potency result in test [3] was “inactive”.

As to `C[C@H](N)C(=O)N[C@@H](C)C(=O)NC1[C@H]2CN(c3nc4c(cc3F)c(=O)c(C(=O)O)cn4-c3ccc(F)cc3F)C[C@@H]12` (stereo partly specified), the compound was called inactive in test [2]. In addition, the Potency entry in test [3] and in test [5] was “inactive” throughout.

`Nc1c[n+](N2CCOCC2)no1`: the result in test [4] and in test [2] was inactive. The Potency result in test [3] was “inactive”.

Turning to `OCc1c[nH]c2ccccc12`, the compound was called inactive in test [2]. For the same compound, the Potency result in test [3] was “inactive”.

As for `N[C@@H](Cc1cc(I)c(O)c(I)c1)C(=O)O`, the result in test [2] was inactive. The Potency entry in test [5] is “inactive”.

With `Cc1ccc(C(=O)C(=O)O)cc1C`, the outcome in test [4] and in test [2] was inactive. Further, the Potency entry in test [3] was “inactive”.

`CN1Cc2cc(C(=O)N3CCC(C4CCNCC4)CC3)ccc2NC(CC(=O)O)C1=O` (stereo unspecified): the call in test [4] and in test [2] was inactive. Moreover, the Potency entry in test [3] is “inactive”.

On to `Cc1oc(-c2ccccc2)nc1CCC(=O)c1ccc(CC2SC(=O)NC2=O)cc1` (stereo unspecified), for which, in test [3], the Potency result is “inactive”.

For the compound `CC(COc1ccccc1)NN` (stereo unspecified), the outcome in test [4] and in test [2] was inactive. Also, the Potency result in test [3] is “inactive”.

On to `CCOC(=O)N1CCC(Nc2ccc(Cl)cc2N)CC1`, for which the call in test [4] and in test [2] was inactive. For the same compound, the Potency entry in test [3] was “inactive”.

Consider `Cc1ccccc1C(=O)N1CC/C(=N\OS(=O)(=O)O)c2ccc(Cl)cc21`, for which, in test [2], the outcome was inactive. Also, the Potency entry in test [3] was “inactive”.

On to `CC(C)(C)c1ccc(O)c(O)c1`, for which the call in test [4] was inactive. The Potency result in test [3] and in test [5] was “inactive” each time.

As to `CCOC(=O)OCC/C(SC(=O)OCC)=C(\C)N(C=O)Cc1cnc(C)nc1N`, the compound was called inactive in test [4] and in test [2]. Also, the Potency entry in test [3] was “inactive”.

For `C[C@@H](O[C@H]1OCCN(Cc2n[nH]c(=O)[nH]2)[C@H]1c1ccc(F)cc1)c1cc(C(F)(F)F)cc(C(F)(F)F)c1`, in test [2], the result was inactive. Further, the Potency result in test [3] was “inactive”.

Take `CC(=O)Nc1ccc(S(=O)(=O)Nc2cc(C)on2)cc1`: the outcome in test [4] and in test [2] was inactive. Moreover, in test [3], the Potency entry is “inactive”.

On to `C=CC[N+]1([C@H]2C[C@H]3[C@@H]4CC[C@H]5C[C@H](OC(C)=O)[C@@H](N6CCCCC6)C[C@]5(C)[C@H]4CC[C@]3(C)[C@H]2OC(=O)CC)CCCCC1`, for which the outcome in test [4] and in test [2] was inactive. Moreover, in test [3], the Potency result is “inactive”.
